PubChem BioAssay (EPA / NIEHS)
Active and inactive are the calls of the source. The calls were made as follows: active = hit-call score of the fitted dose curve at least 0.9, where 1 is the maximum; inactive = score below 0.9.

Key:
Settings in all cases: mRNA level, 48 h; actives raise or lower the signal
[1] = read-out: ABC Transporter (ABCC2), ABCC2 (gene 1244); assay: LTEA_HepaRG_ABCC2: Life Technologies and Expression Analysis (LTEA) Assay for ABC Transporter (ABCC2) using HepaRG (AID 2283464)
Procedure, shortened: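 HepaRG, 48 h post-plating; serum-free induction medium; cpd 8-pt, 100 uM top, half-log, 0.5% DMSO, duplicate, 48 h. Readout: ABCC2 mRNA by qRT-PCR, norm. ACTB/GAPDH/POLR2A. Bidirectional fit vs DMSO baseline.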

[2] = read-out: Broad substrate specificity ATP-binding cassette transporter ABCG2 (Homo sapiens) (UniProt Q9UNQ0); assay: LTEA_HepaRG_ABCG2: Life Technologies and Expression Analysis (LTEA) Assay for ABC Transporter (ABCG2) using HepaRG (AID 2283465)
Procedure, shortened: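 Differentiated HepaRG cells were exposed for 48 h in serum-free induction medium to 8 half-log concentrations, top 100 uM, in 0.5% DMSO. ABCG2 mRNA was measured by qRT-PCR, normalized to ACTB, GAPDH and POLR2A, with bidirectional fitting versus DMSO.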

[3] = read-out: ATP-citrate lyase (ACLY), ACLY (gene 47); assay: LTEA_HepaRG_ACLY: Life Technologies and Expression Analysis (LTEA) Assay for ATP-citrate lyase (ACLY) using HepaRG (AID 2283466)
Procedure, shortened: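 Differentiated HepaRG cells exposed 48 h in serum-free induction medium to eight half-log concentrations up to 100 uM in 0.5% DMSO, duplicates. Transcript measured by Fluidigm TaqMan qRT-PCR, normalized to ACTB, GAPDH, POLR2A; bidirectional fit versus DMSO.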

[4] = read-out: Peroxisomal acyl-coenzyme A oxidase 1 (ACOX1) gene, ACOX1 (gene 51); assay: LTEA_HepaRG_ACOX1: Life Technologies and Expression Analysis (LTEA) Assay for Peroxisomal acyl-coenzyme A oxidase 1 (ACOX1) gene using HepaRG (AID 2283467)
Procedure, shortened: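 HepaRG cells, plated 48 h then switched to serum-free induction medium, were exposed in duplicate for 48 h to 8-point half-log concentrations up to 100 uM in 0.5% DMSO. ACOX1 mRNA was measured by qRT-PCR, normalized to ACTB/GAPDH/POLR2A, and fitted bidirectionally versus DMSO.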

[5] = read-out: Alkaline Phosphatase, Placental (ALPP) gene, ALPP (gene 250); assay: LTEA_HepaRG_ALPP: Life Technologies and Expression Analysis (LTEA) Assay for Alkaline Phosphatase, Placental (ALPP) gene using HepaRG (AID 2283468)
Procedure, shortened: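 HepaRG, 48 h plating then 48 h dosing, serum-free induction medium, 0.5% DMSO. 8 conc, half-log, max 100 uM, duplicates. Endpoint: ALPP transcript by qRT-PCR, housekeeping-normalized; gain or loss fitted vs DMSO.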

[6] = read-out: Bcl-2 (BAD) gene, BAD (gene 572); assay: LTEA_HepaRG_BAD: Life Technologies and Expression Analysis (LTEA) Assay for Bcl-2 (BAD) gene using HepaRG (AID 2283469)
Procedure, shortened: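 Differentiated HepaRG cells were exposed in duplicate in 0.5% DMSO for 48 h to eight-point half-log concentrations up to 100 uM. BAD mRNA was measured by Fluidigm TaqMan qRT-PCR, normalized to ACTB, GAPDH and POLR2A, and fitted bidirectionally against DMSO.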

[7] = read-out: Bcl-2 (BAX) gene, BAX (gene 581); assay: LTEA_HepaRG_BAX: Life Technologies and Expression Analysis (LTEA) Assay for Bcl-2 (BAX) gene using HepaRG (AID 2283470)
Procedure, shortened: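 Differentiated HepaRG cells exposed 48 h in serum-free induction medium, eight half-log concentrations from 100 uM, in duplicate, 0.5% DMSO vehicle. BAX mRNA by TaqMan qRT-PCR, normalised to ACTB, GAPDH and POLR2A.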

[8] = read-out: adenosine kinase (ADK) gene, ADK (gene 132); assay: LTEA_HepaRG_ADK: Life Technologies and Expression Analysis (LTEA) Assay for adenosine kinase (ADK) gene using HepaRG (AID 2283471)
Procedure, shortened: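 HepaRG (human liver), 48 h chemical exposure, 8-pt half-log series, top 100 uM, 0.5% DMSO vehicle. Readout: ADK mRNA by qRT-PCR vs housekeeping genes; bidirectional curve fit relative to DMSO baseline.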

[9] = read-out: Alpha-fetoprotein (AFP) gene, AFP (gene 174); assay: LTEA_HepaRG_AFP: Life Technologies and Expression Analysis (LTEA) Assay for Alpha-fetoprotein (AFP) gene using HepaRG (AID 2283472)
Procedure, shortened: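 Differentiated human HepaRG cells exposed 48 h in serum-free induction medium, 8-point half-log series from 100 uM in 0.5% DMSO, duplicate. AFP mRNA by qRT-PCR, normalized to ACTB, GAPDH, POLR2A; bidirectional fit vs DMSO.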

[10] = read-out: BCL2L11 (gene 10018); assay: LTEA_HepaRG_BCL2L11: Life Technologies and Expression Analysis (LTEA) Assay for Bcl-2 (BCL2L11) gene using HepaRG (AID 2283473)
Procedure, shortened: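 Read-out is BCL2L11 transcript level by qRT-PCR, normalized to three housekeeping genes and fitted bidirectionally against 0.5% DMSO vehicle. HepaRG cells received chemicals for 48 h in serum-free induction medium, 100 uM down in half-log dilutions.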

Measured: AC50

Chain of Broad substrate specificity ATP-binding cassette transporter ABCG2 (Homo sapiens) (Q9UNQ0 whole entry, looked up): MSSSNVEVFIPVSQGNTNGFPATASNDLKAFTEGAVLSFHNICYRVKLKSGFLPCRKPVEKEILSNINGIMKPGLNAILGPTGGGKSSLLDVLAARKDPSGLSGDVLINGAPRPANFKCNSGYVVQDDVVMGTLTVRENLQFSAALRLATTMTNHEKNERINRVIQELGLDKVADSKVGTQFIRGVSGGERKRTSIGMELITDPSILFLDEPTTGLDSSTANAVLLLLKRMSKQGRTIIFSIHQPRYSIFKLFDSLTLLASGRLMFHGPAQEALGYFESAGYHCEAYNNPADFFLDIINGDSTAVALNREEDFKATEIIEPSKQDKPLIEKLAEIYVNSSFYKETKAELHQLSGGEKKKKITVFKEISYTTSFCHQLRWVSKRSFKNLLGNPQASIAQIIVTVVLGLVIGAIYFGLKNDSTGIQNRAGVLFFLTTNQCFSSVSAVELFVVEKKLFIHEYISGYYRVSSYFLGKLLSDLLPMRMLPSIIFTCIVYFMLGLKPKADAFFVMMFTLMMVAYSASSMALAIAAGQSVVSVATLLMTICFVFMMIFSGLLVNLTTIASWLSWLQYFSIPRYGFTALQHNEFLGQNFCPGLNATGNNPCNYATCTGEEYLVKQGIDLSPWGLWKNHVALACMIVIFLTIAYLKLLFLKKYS

CCC(=O)Nc1ccc(Cl)c(Cl)c1
active: [1] 50 µM | [5] 50 µM
inactive: all other assays above

CC(C)=CC1C(C(=O)OCN2C(=O)C3=C(CCCC3)C2=O)C1(C)C (configuration not stated)
not listed: [3]
inactive: all other assays above

Cc1ccn2nc(S(=O)(=O)Nc3c(F)cccc3F)nc2n1
inactive: all assays above

CCNc1nc(Cl)nc(NC(C)(C)C#N)n1
active: [1] 5.92 µM
inactive: all other assays above

CSC1=N[C@@](C)(c2ccccc2)C(=O)N1Nc1ccccc1
inactive: [3] | [6] | [7] | [8]
active: [1] 83.6 µM | [2] 13.2 µM | [4] 27.3 µM | [5] 13.3 µM | [9] 35.2 µM | [10] 12.6 µM

COc1ccc(C(=CC(=O)N2CCOCC2)c2ccc(Cl)cc2)cc1OC
active: [1] 11 µM
not listed: [3]
inactive: all other assays above

Cc1nn(-c2cc(NS(C)(=O)=O)c(Cl)cc2Cl)c(=O)n1C(F)F
active: [1] 13.6 µM
inactive: all other assays above

CNC(=O)ON=C(SC)C(=O)N(C)C
inactive: all assays above

CCc1cnc(C2=NC(C)(C(C)C)C(=O)N2)c(C(=O)O)c1 (configuration not stated)
not listed: [3]
inactive: all other assays above

CN1COCN(Cc2cnc(Cl)s2)C1=N[N+](=O)[O-]
inactive: all assays above

CCCCOC(=O)c1ccccc1C(=O)O
inactive: all assays above

Cc1cc(C2CC2)nc(Nc2ccccc2)n1
inactive: all assays above

CCCCN(CC)c1c([N+](=O)[O-])cc(C(F)(F)F)cc1[N+](=O)[O-]
inactive: all assays above

CCOP(=S)(OCC)Oc1ccc([N+](=O)[O-])cc1
active: [9] 2.4 µM
inactive: all other assays above

CC1=NNC(=O)N(/N=C/c2cccnc2)C1
not listed: [7]
inactive: all other assays above

CNC(=O)Oc1cccc2c1OC(C)(C)O2
inactive: all assays above

COP(=O)(OC)C(O)C(Cl)(Cl)Cl (configuration not stated)
active: [5] 0.0572 µM
inactive: all other assays above

COc1cc(OC)nc(Sc2cccc(Cl)c2C(=O)O)n1
inactive: all assays above

COP(=O)(NC(C)=O)SC (configuration not stated)
not listed: [3]
inactive: all other assays above

CON=C(C(=O)OC)c1ccccc1CON=C(C)c1cccc(C(F)(F)F)c1
not listed: [3]
inactive: all other assays above

CCOP(=S)(OCC)OC(Cl)C(Cl)(Cl)Cl (configuration not stated)
inactive: all assays above

C=C(C)[C@H]1Cc2c(ccc3c2O[C@@H]2COc4cc(OC)c(OC)cc4[C@@H]2C3=O)O1
active: [1] 15.2 µM | [2] 1.18 µM | [4] 11.7 µM | [5] 0.384 µM | [7] 6.55 µM | [9] 0.985 µM | [10] 1.07 µM
inactive: [3] | [6] | [8]

O=c1ccc(=O)[nH][nH]1
inactive: all assays above

CC(COc1ccc(Oc2ccccc2)cc1)Oc1ccccn1 (configuration not stated)
active: [1] 29.2 µM | [2] 20.6 µM | [9] 38.9 µM
inactive: all other assays above

CCOC(=O)CC(SP(=O)(OC)OC)C(=O)OCC (configuration not stated)
inactive: all assays above

CCOP(=O)(OCC)Oc1cc(C)nc(C(C)C)n1
inactive: all assays above

CC(=NC#N)N(C)Cc1ccc(Cl)nc1
inactive: all assays above

CCOP(=O)(NC(C)C)Oc1ccc(SC)c(C)c1 (configuration not stated)
active: [9] 16.5 µM
inactive: all other assays above

CCCSP(=O)(OCC)SCCC
active: [1] 20.3 µM
inactive: all other assays above

CCCCOC(=O)[C@@H](C)Oc1ccc(Oc2ccc(C#N)cc2F)cc1
active: [4] 39.7 µM
inactive: all other assays above

CC(Oc1cccc(Cl)c1)C(=O)O (configuration not stated)
active: [1] 20.2 µM | [2] 5.79 µM
inactive: all other assays above

CCc1cccc(CC)c1N(COC)C(=O)CCl
inactive: all assays above

CCCOc1nn(C(=O)NS(=O)(=O)c2ccccc2C(=O)OC)c(=O)n1C
inactive: all assays above

COP(=O)(OC)OC(Br)C(Cl)(Cl)Br (configuration not stated)
not listed: [7] | [10]
inactive: all other assays above
